# Results from PubChem BioAssay.
# Inconclusive results are not listed. Active and inactive are the calls of the source.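 Rule for the calls, unless noted: active = viability at or below 10% of carrier control in both of two separate runs; inconclusive = viability at or below 10% in only one of the two runs; inactive = the rest.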
# Assays:
# [1] = reducers of endogenous Her2 protein level, primary screen, SKBR3 breast tumor cells, AlphaScreen, ATP viability (AID 461;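 active = Her2 level under about 52% in both replicate screens, with viability over 70% of control, limit read from the data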;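 for Her2 level: lower value means less Her2 protein in the cells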;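 for viability: percent of carrier control wells set as 100% viability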); conditions: 18-24 h, measured here: SKBR3 viability, ATP luminescence, at 10 µM
# [2] = biological target: Receptor tyrosine-protein kinase erbB-2 (Homo sapiens) (UniProt P04626); assay: as above; conditions: 18-24 h, at 10 µM, stronger effect = lower value
# [3] = SK-BR-3 cell growth inhibitors, pilot screen, 24 h, human (AID 572); conditions: SK-BR-3 viability, CellTiter-Glo luminescence, at 10 µM, stronger effect = lower value;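 note: compound exposure lasted between 18 and 24 h rather than exactly 24 h; 100% = carrier-treated control wells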
# [4] = HUVEC growth inhibition – cell-based, human, primary screen (AID 575;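 active = viability at or below 30% in both replicate assays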;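 note: 100% = median of untreated cell wells with 0.1% DMSO on each plate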); conditions: HUVEC proliferation, CellTiter-Glo luminescence, 72 h; at 10 µM; stronger effect = lower value
# [5] = growth inhibitors of H69AR lung tumor, primary screen, human, duplicate replicates (AID 580;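 active = viability at or under a set limit in both replicates, limit being median viability minus 3 SD, cut at about 48% in these data, passing the limit was not always enough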;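 note: 100% = mean luminescence of untreated wells and 0% = no signal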); conditions: H69AR lung tumor cells viability, ATP luminescence, 72 h; at 10 µM; stronger effect = lower value
# [6] = reversal of MRP1-mediated doxorubicin resistance, pilot screen, H69AR cells, doxorubicin co-treatment (AID 601;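 active = viability loss from added drug above about 55%, and viability with drug at most 40%, in both replicates, limit read from the data, passing the limit was not always enough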); conditions: CellTiter-Glo, 72 h, at 10 µM; for differential viability (reversal): stronger effect = higher value
# [7] = Restrictive medium S. cerevisiae growth inhibition, OD615, pilot screen of yeast lifespan reduction project, restrictive growth control (AID 706;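 active = growth inhibition above a set limit, 3 SD over mean compound inhibition, in both replicates, cut at about 43% in these data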;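 note: modified DeaD lifespan yeast strain shifted to restrictive glucose medium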); conditions: OD615, 48 h, at 10 µM, stronger effect = higher value
# [8] = viability gain of MRP-1-high H69AR cells under doxorubicin, pilot screen, MRP-1 activator project, CellTiter-Glo, duplicate (AID 807;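 active = viability increase at or above a cutoff of the median across tested compounds plus 3 SD, cut at about 8.5% in these data, passing the limit was not always enough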;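 note: compound pretreatment 18-22 h then 72 h combined with doxorubicin; 0% = doxorubicin alone and 100% = vehicle without doxorubicin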); conditions: H69AR viability with doxorubicin, CellTiter-Glo luminescence; at 10 µM; stronger effect = higher value
# [9] = growth suppression of PTEN-deleted HCT116, pilot screen, cell-based, HCT116 clonal line, CellTiter-Glo (AID 824;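 active = viability at or below 27.92% in each of two runs, the all-compound median minus 4 SD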;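 note: 0% = 20 µM Hyamine control and 100% = vehicle cell control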); conditions: 60 h, at 10 µM, stronger effect = lower value
# [10] = inhibitors of the yeast RAM network, pilot screen, dse1pr::URA3 reporter, 5-FOA selection (AID 869;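 active = inhibition over a set limit, the all-compound mean plus 3 SD, in both replicate runs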;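 note: 0% = DMSO wells with no growth and 100% = 10 µM 1-NA-PP1 with full growth; RAM network block rescues cells from 5-FOA so hits raise OD615 growth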); conditions: S. cerevisiae dse1pr::URA3 5-FOA growth, OD615, 2 d; at 10 µM; stronger effect = higher value; strain carries analog-sensitive mutant Cbk1 kinase
# [11] = RAM signaling pathway blockade in yeast – S. cerevisiae, Pdr1DBD-CYC8 efflux-inhibited sensitized strain, primary screen (AID 1298;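 active = RAM network inhibition above 8.4% in each of two replicates, 3 SD over the compound average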;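 note: 0% = DMSO untreated cells without growth and 100% = 10 µM 1-NA-PP1 full growth; higher means more yeast growth rescued from 5-FOA killing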); conditions: S. cerevisiae cbk1-as DSE1-URA3 strain, 5-FOA growth OD615, 2 d; at 50 µM; stronger effect = higher value
# [12] = growth suppression of beta-catenin knockout HCT116, pilot screen, human colon tumor cells (AID 823;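 active = cell viability at or below a set limit in both duplicate runs, the limit being the all-compound median minus 4 SD, cut at about 23% in these data, passing the limit was not always enough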;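 note: 0% = wells killed by 20 µM Hyamine and 100% = untreated DMSO cell wells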); conditions: CellTiter-Glo, 60 h, at 10 µM, stronger effect = lower value
# [13] = H69AR cells + 2 uM doxorubicin, measured here: viability with 2 uM doxorubicin, stronger effect = lower value
# [14] = H69AR cells, compound alone cytotoxicity
# Sequence of Receptor tyrosine-protein kinase erbB-2 (Homo sapiens) (P04626 whole entry, looked up): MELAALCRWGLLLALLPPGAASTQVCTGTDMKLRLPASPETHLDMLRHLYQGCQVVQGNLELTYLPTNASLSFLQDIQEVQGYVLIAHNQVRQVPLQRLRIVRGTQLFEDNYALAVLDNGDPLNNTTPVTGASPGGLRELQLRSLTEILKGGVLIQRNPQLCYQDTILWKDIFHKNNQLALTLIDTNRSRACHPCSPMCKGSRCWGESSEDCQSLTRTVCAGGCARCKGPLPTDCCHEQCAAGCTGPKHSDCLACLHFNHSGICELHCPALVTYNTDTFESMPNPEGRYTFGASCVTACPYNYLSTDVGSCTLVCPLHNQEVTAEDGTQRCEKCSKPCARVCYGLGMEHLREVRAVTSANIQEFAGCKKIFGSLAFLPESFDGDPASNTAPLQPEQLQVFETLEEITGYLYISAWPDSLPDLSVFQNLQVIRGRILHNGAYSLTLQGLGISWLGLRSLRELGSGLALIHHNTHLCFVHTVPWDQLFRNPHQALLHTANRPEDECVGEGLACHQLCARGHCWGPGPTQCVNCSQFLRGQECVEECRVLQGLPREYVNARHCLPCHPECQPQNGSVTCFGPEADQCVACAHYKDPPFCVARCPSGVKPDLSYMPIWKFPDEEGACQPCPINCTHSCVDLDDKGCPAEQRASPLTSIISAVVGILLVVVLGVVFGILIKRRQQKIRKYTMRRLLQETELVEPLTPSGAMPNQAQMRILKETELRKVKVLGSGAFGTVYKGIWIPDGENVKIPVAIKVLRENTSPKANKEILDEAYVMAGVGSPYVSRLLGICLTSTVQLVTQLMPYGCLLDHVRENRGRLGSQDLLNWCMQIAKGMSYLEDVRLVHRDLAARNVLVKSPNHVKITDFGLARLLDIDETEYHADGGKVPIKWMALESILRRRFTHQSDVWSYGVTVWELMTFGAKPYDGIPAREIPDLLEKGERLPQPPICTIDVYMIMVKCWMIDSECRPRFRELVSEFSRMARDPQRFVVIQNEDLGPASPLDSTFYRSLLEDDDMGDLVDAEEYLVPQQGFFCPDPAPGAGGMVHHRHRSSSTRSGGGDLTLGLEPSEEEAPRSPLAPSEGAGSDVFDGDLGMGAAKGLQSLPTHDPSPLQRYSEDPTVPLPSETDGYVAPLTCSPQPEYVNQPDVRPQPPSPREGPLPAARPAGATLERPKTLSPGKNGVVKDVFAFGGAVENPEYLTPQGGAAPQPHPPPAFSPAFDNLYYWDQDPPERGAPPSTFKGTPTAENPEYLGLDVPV
structure (smiles),measurement,setting,value
COc1ccccc1OCC(O)COC(N)=O (configuration not stated),viability,[1],93.5%
same,Her2 level,[2],96% (inactive)
same,viability,[3],93.5% (inactive)
same,viability,[4],90.5% (inactive)
same,viability,[5],99.9% (inactive)
same,differential viability (reversal),[6]; H69AR cells + 2 uM doxorubicin,7.94% (inactive)
same,viability,[6]; [13],92%
same,viability,[6]; [14],99.9%
Cc1nc2ccccc2c2nc3ccccc3n12,growth inhibition,[7],43.3% (active)
same,viability increase,[8],-0.65% (inactive)
same,viability,[9],62.4% (inactive)
same,inhibition,[10],3.25% (inactive)
same,RAM network inhibition,[11],0.87% (inactive)
CC1(C)O[C@@H]2C[C@H]3[C@@H]4C[C@H](F)C5=CC(=O)C=C[C@]5(C)[C@@]4(F)[C@@H](O)C[C@]3(C)[C@]2(C(=O)CO)O1,viability,[1],94%
same,Her2 level,[2],110% (inactive)
same,viability,[3],94% (inactive)
same,viability,[4],90.5% (inactive)
same,viability,[5],94.1% (inactive)
same,differential viability (reversal),[6]; H69AR cells + 2 uM doxorubicin,1.96% (inactive)
same,viability,[6]; [13],92.2%
same,viability,[6]; [14],94.1%
O=C(CSCc1ccco1)Nc1cc(C(F)(F)F)ccc1N1CCOCC1,viability increase,[8],-5.7% (inactive)
same,viability,[12],63.4% (inactive)
same,viability,[9],79.1% (inactive)
same,inhibition,[10],1.91% (inactive)
same,RAM network inhibition,[11],4.46% (inactive)
Cc1cn([C@H]2C=C[C@@H](CO)O2)c(=O)[nH]c1=O,viability,[1],94%
same,Her2 level,[2],94.5% (inactive)
same,viability,[3],94% (inactive)
same,viability,[4],104% (inactive)
same,viability,[5],109% (inactive)
same,differential viability (reversal),[6]; H69AR cells + 2 uM doxorubicin,22.8% (inactive)
same,viability,[6]; [13],86.2%
same,viability,[6]; [14],109%
O=C(c1cc(-c2ccccc2O)on1)N1CCc2ccccc2C1,viability increase,[8],-0.83% (inactive)
same,viability,[12],97.9% (inactive)
same,viability,[9],90.5% (inactive)
same,inhibition,[10],0.485% (inactive)
same,RAM network inhibition,[11],7.78% (inactive)
C[C@H]1C[C@@H]2[C@H]([C@@H](O)C[C@@]3(C)[C@H]2CC[C@]3(O)C(=O)CO)[C@@]2(C)C=CC(=O)C=C12,viability,[1],115%
same,Her2 level,[2],115% (inactive)
same,viability,[3],115% (inactive)
same,viability,[4],93.8% (inactive)
same,viability,[5],88.1% (inactive)
same,differential viability (reversal),[6]; H69AR cells + 2 uM doxorubicin,9.38% (inactive)
same,viability,[6]; [13],78.7%
same,viability,[6]; [14],88.1%
COC(=O)CSCc1nc2ccccc2[nH]c1=O,viability increase,[8],-2.15% (inactive)
same,viability,[12],101% (inactive)
same,viability,[9],94.8% (inactive)
same,inhibition,[10],0.08% (inactive)
same,RAM network inhibition,[11],1.09% (inactive)
OCCN(CCO)c1nc(N2CCCCC2)c2nc(N(CCO)CCO)nc(N3CCCCC3)c2n1,viability,[1],117%
same,Her2 level,[2],94.5% (inactive)
same,viability,[3],117% (inactive)
same,viability,[4],79.6% (inactive)
Nc1ccc(S(=O)(=O)Nc2ncccn2)cc1,viability,[1],96.5%
same,Her2 level,[2],100% (inactive)
same,viability,[3],96.5% (inactive)
same,viability,[4],91.4% (inactive)
same,viability,[5],104% (inactive)
same,differential viability (reversal),[6]; H69AR cells + 2 uM doxorubicin,5.02% (inactive)
same,viability,[6]; [13],98.7%
same,viability,[6]; [14],104%
COc1ccccc1N1CCN(C(CNC(=O)c2ccco2)c2cccnc2)CC1 (configuration not stated),viability increase,[8],-2.37% (inactive)
same,viability,[12],85% (inactive)
same,viability,[9],77% (inactive)
same,inhibition,[10],2.23% (inactive)
same,RAM network inhibition,[11],-0.32% (inactive)
COc1ccc(NC(=O)CC2SC(=Nc3ccccc3)NC2=O)c(OC)c1 (configuration not stated),viability increase,[8],2.03% (inactive)
same,viability,[12],93.4% (inactive)
same,viability,[9],92% (inactive)
same,inhibition,[10],2.23% (inactive)
same,RAM network inhibition,[11],7.78% (inactive)
CC(=O)N[C@@H](CS)C(=O)O,viability,[1],105%
same,Her2 level,[2],105% (inactive)
same,viability,[3],105% (inactive)
same,viability,[4],90.8% (inactive)
same,viability,[5],101% (inactive)
same,differential viability (reversal),[6]; H69AR cells + 2 uM doxorubicin,12.8% (inactive)
same,viability,[6]; [13],88.6%
same,viability,[6]; [14],101%
COc1ccc(-c2n[nH]c(C(F)(F)F)c2-c2cc3ccccc3o2)c(O)c1,viability increase,[8],-7.49% (inactive)
same,viability,[12],59.5% (inactive)
same,viability,[9],55% (inactive)
same,inhibition,[10],-1.46% (inactive)
same,RAM network inhibition,[11],-1.35% (inactive)
C[C@]12C=CC(=O)C=C1CC[C@H]1[C@@H]3C[C@@H](O)[C@](O)(C(=O)CO)[C@@]3(C)C[C@H](O)[C@@]12F,viability,[1],94%
same,Her2 level,[2],110% (inactive)
same,viability,[3],94% (inactive)
same,viability,[4],101% (inactive)
same,viability,[5],106% (inactive)
same,differential viability (reversal),[6]; H69AR cells + 2 uM doxorubicin,-2.81% (inactive)
same,viability,[6]; [13],109%
same,viability,[6]; [14],106%
COc1ccc(CN(CCN(C)C)c2ccccn2)cc1,viability,[1],91%
same,Her2 level,[2],104% (inactive)
same,viability,[3],91% (inactive)
same,viability,[4],97.4% (inactive)
same,viability,[5],93.9% (inactive)
same,differential viability (reversal),[6]; H69AR cells + 2 uM doxorubicin,19.5% (inactive)
same,viability,[6]; [13],74.4%
same,viability,[6]; [14],93.9%
OC(CCN1CCCCC1)(c1ccccc1)C1CCCCC1 (configuration not stated),viability,[1],69.5%
same,Her2 level,[2],99.5% (inactive)
same,viability,[3],69.5% (inactive)
same,viability,[4],84.9% (inactive)
same,viability,[5],92.2% (inactive)
same,differential viability (reversal),[6]; H69AR cells + 2 uM doxorubicin,-0.69% (inactive)
same,viability,[6]; [13],92.9%
same,viability,[6]; [14],92.2%
C[C@]12C[C@H](O)[C@H]3[C@@H](CCC4=CC(=O)CC[C@@]43C)[C@@H]1CC[C@@H]2C(=O)CO,viability,[1],106%
same,Her2 level,[2],104% (inactive)
same,viability,[3],106% (inactive)
same,viability,[4],105% (inactive)
same,viability,[5],88.3% (inactive)
same,differential viability (reversal),[6]; H69AR cells + 2 uM doxorubicin,-5.99% (inactive)
same,viability,[6]; [13],94.3%
same,viability,[6]; [14],88.3%
NS(=O)(=O)c1cc2c(cc1Cl)NC(C1C[C@H]3C=C[C@@H]1C3)NS2(=O)=O (some centres not stated),viability,[1],110%
same,Her2 level,[2],130% (inactive)
same,viability,[3],110% (inactive)
same,viability,[4],88.3% (inactive)
same,viability,[5],92.7% (inactive)
same,differential viability (reversal),[6]; H69AR cells + 2 uM doxorubicin,-10.8% (inactive)
same,viability,[6]; [13],104%
same,viability,[6]; [14],92.7%
